The values below come from the supplement of paper PMC11417369.

± gives the standard deviation of the averaged measurements. In all, about 25,000 sequences were measured (“ln(normalized median fluorescence intensity)”: median about 10, highest 2% from about 12 on). The sample as a whole holds a higher share of the highest values than the screen did.

The subject of the test is PfAP2-G AP2 domain (GST-tagged). Description: gcPBM binding intensity (ln(normalized median fluorescence intensity)); higher = stronger DNA binding. The method in brief:
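Each value is the highest Masliner-normalised natural-log median intensity across replicate spots of either orientation of a probe. The probes were primer-extended double-stranded 36-bp intergenic genomic sequences on an Agilent 4 × 180k array, alongside negative controls, exposed for 1 h to GST-tagged P. falciparum DNA-binding domains expressed in E. coli. Bound protein was picked up with Alexa488 anti-GST antibody and scanned at 488 nm.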
On to “AACAATTATTGTAATGCATGCACTGAATATAGAAAG [TGCATGCA_site889]”, for which the “gcPBM binding intensity (ln)” value worked out at 10.2 ± 0.18. In the case of “AAAAACGAAAAAAATACACACCTGAAAAGATATGTA [CACACA_site4644]” it was 9.72 ± 0.16; in that of “AACGTGTATTTATATTGTACACATTCATACATCAAA [XGTACX_site3644]”, 11.4 ± 0.95. For the sequence “TCCTCTTCAATATATATATATTATAAATAAATAAAT [CACACA_negctrl_site1756]”, the “gcPBM binding intensity (ln)” value worked out at 9.91 ± 0.38. With “ATGTATGTAATAAAAAGTACATATGTTCATAATAAA [XGTACX_site842]” the figure was 11.4 ± 0.57.

On to “TTACAAATAATTTGTTGTACGCTTTTTTTCTTTTTT [XGTACX_site7199]”, for which the “gcPBM binding intensity (ln)” value is 11.7 ± 1.1. With “ATATAAAAATGTGTATGTACACACTTTATTTTTAAT [XGTACX_site5272]” the figure was 11.4 ± 0.74; with “GCTATATATTACAATCGTACAATATATATATATATA [XGTACX_site6730]”, 10.8 ± 0.68.

With “ATAACAAAATAAAACACACACACAAATGTACAGATA [CACACA_site5358]”, the “gcPBM binding intensity (ln)” value was found to be 11.1 ± 0.72.

Consider “TTTTTTCTTTTTATGTGTACTTATTTTATTTAATAA [XGTACX_site1080]”, for which the “gcPBM binding intensity (ln)” value is 11.7 ± 1.1. In the case of “ATTAAGTTCAAATGTAGTACGTGTAAAAAAAAAAAA [XGTACX_site1578]” it was 11.4 ± 0.83. In the case of “AAAAAAAAAACAAATACACACGCACCCAAAAAAAAA [CACACA_site8166]” it was 10.5 ± 0.26; in that of “ATATGTATATATGTATGTACGTACAAATTGTTGTAA [XGTACX_site8832]”, 11.7 ± 0.8; in that of “TTAATATAATAGAAGTGTACACACATATTTATGTGT [XGTACX_site6672]”, 11.5 ± 0.78. Take “TATATCTACTACACACGTACACAAAATAAGATACCT [XGTACX_site7886]”: the “gcPBM binding intensity (ln)” value is 11.5 ± 0.97. In the case of “CATTATGTTGTAAATACACACATACAGATACATACA [CACACA_site4565]” it was 10.3 ± 0.16; in that of “TAAAAGAAATAATATACACACATATATAAAAATAAA [CACACA_site1329]”, 9.87 ± 0.085. As for “CAGAAATATTAATGCTGTACGGAATACATATATTTT [XGTACX_site539]”, the “gcPBM binding intensity (ln)” value came out at 10.9 ± 0.6.

In the case of “AACAATTAGAACTTTGCACACTTCTATATATTTTGT [CACACA_site674]”, the “gcPBM binding intensity (ln)” value came to 9.91 ± 0.2. As for “ATATGTATATTTTTGATGTGCTTTTATTTGGTTATT [CACACA_negctrl_site626]”, the “gcPBM binding intensity (ln)” value came to 10.01 ± 0.035.

Take “TAAAAGTTCACCTGTACACACATATAAATATGTACA [CACACA_site6901]”: the “gcPBM binding intensity (ln)” value was found to be 11.7 ± 0.85. Consider “AGAAAATTAAAAAGAACACACAAATATATATATAAT [CACACA_site5896]”, for which the “gcPBM binding intensity (ln)” value turned out to be 10.045 ± 0.007.

With “GATTATTTTATAAGTACACACATTTATATATAATAA [CACACA_site2573]”, the “gcPBM binding intensity (ln)” value stood at 11.5 ± 1.1.

As to “CATACATACATACATACATGCATACATACATACATA [TGCATGCA_site218]”, the “gcPBM binding intensity (ln)” value worked out at 10.5 ± 0.47.
